# ± gives the standard deviation of the averaged measurements.
# Key:
# [1] = test system: DLD1; experiment: cell viability (CellTiter-Glo) relative to plate median (fraction of plate median); higher = more viable cells; details: 5 µM; treatment time 24 h; reporter: 7TFP
# How it was run: (§1)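 Normalisation used webcellHTS2 in additive mode without log transformation, scaling each well's luminescence to the plate median. The luminescence was firefly luciferase or CellTiterGlo, read on a Tecan F500 from parallel plates of colorectal cancer cells stably transduced with lentiviral TCF/Wnt firefly luciferase reporters. Those cells had been given library compounds at a final 5 µM for 24 h, and two independent replicates were averaged.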
# [2] = test system: HCT116; experiment: as above; details: 5 µM; treatment time 24 h; reporter: TCF4/Wnt
# How it was run: as §1
# [3] = test system: SW480; experiment: as above; details: 5 µM; treatment time 24 h; reporter: 7TFP
# How it was run: as §1
# [4] = test system: DLD1; experiment: TCF/Wnt firefly luciferase reporter signal relative to plate median (fraction of plate median); higher = higher Wnt reporter signal; details: 5 µM; treatment time 24 h; reporter: 7TFP
# How it was run: as §1
# [5] = test system: SW480; experiment: as above; details: 5 µM; treatment time 24 h; reporter: 7TFP
# How it was run: as §1
SMILES,cell viability [1],cell viability [2],cell viability [3],TCF/Wnt firefly luciferase reporter signal [4],TCF/Wnt firefly luciferase reporter signal [5]
O=C(O)CCCc1ccc(N(CCCl)CCCl)cc1,1.02 ± 0.035,0.958 ± 0.011,1.02 ± 0.067,0.974 ± 0.037,0.966 ± 0.0028
[O-][n+]1ccccc1[S-].[O-][n+]1ccccc1[S-].[Zn+2],0.515 ± 0.32,0.19 ± 0.11,0.628 ± 0.13,0.216 ± 0.13,0.165 ± 0.15
C1CCc2nnnn2CC1,0.931 ± 0.05,1.05 ± 0.035,0.925 ± 0.052,0.963 ± 0.017,1.11 ± 0.042
COc1cc2c(cc1OC)[C@@H]1C(=O)c3ccc(OC)c(CC=C(C)C)c3O[C@@H]1CO2,0.943 ± 0.11,0.849 ± 0.042,0.992 ± 0.011,0.848 ± 0.069,0.947 ± 0.13
O=C([O-])Cc1ccccc1.[Na+],0.97 ± 0.0057,0.906 ± 0.1,0.971 ± 0.021,0.923 ± 0.04,0.896 ± 0.0042
COc1ccc2c(c1OC)C(=O)O[C@H]2[C@H]1c2cc3c(cc2CCN1C)OCO3,1.06 ± 0.09,1.04 ± 0.061,0.9915 ± 0.0078,1.08 ± 0.028,1.03 ± 0.069
CCCCCCCCCCCC[C@@H](O)[C@H]1CC[C@H]([C@H](O)CCCC[C@H](O)CCCCC[C@@H](O)CC2=CC(C)OC2=O)O1 (stereo not given in full) [annonacin],0.926 ± 0.076,0.933 ± 0.014,0.92 ± 0.092,0.987 ± 0.075,0.923 ± 0.018
NCC(O)c1ccc(O)cc1 (stereo not given),0.972 ± 0.097,0.923 ± 0.015,0.972 ± 0.011,0.954 ± 0.21,0.943 ± 0.043
COC(=O)NC(=S)Nc1ccccc1NC(=S)NC(=O)OC,0.944 ± 0.071,0.966 ± 0.09,0.973 ± 0.0071,1.17 ± 0.042,1.02 ± 0.31
CCC1(C2=NCCN2)Cc2ccccc2O1 (stereo not given),0.9965 ± 0.005,1.04 ± 0.021,1.02 ± 0.09,1.015 ± 0.0071,1.04 ± 0.035
CCC1(CC)C(=O)C=CNC1=O,0.965 ± 0.016,0.923 ± 0.025,0.926 ± 0.013,1.02 ± 0.09,1.07 ± 0.021
Cc1cc(O)cc2oc(=O)c3c(O)cc(O)cc3c12 [Alternariol],0.914 ± 0.017,0.919 ± 0.013,1.01 ± 0.03,0.861 ± 0.12,0.992 ± 0.097
c1ccc2c(c1)sc1ccccc12,1 ± 0.026,0.97 ± 0.11,1.01 ± 0.049,0.867 ± 0.033,0.935 ± 0.036
Cc1cc2c(C(C)C)c(O)c(O)c(C=O)c2c(O)c1-c1c(C)cc2c(C(C)C)c(O)c(O)c(C=O)c2c1O,0.974 ± 0.037,0.969 ± 0.044,0.976 ± 0.03,0.966 ± 0.048,1.04 ± 0.11
CC(=O)O[C@H]1C[C@@H]2CC[C@@H]3[C@H](CC[C@@]4(C)[C@H]3C[C@H]([N+]3(C)CCCCC3)[C@@H]4OC(C)=O)[C@@]2(C)C[C@@H]1[N+]1(C)CCCCC1,0.9865 ± 0.0064,1.03 ± 0.062,0.963 ± 0.011,1.01 ± 0.093,0.9685 ± 0.0078
COc1c2c(c(CC=C(C)C)c3oc(=O)c(-c4ccc(O)cc4)c(O)c13)OC(C)(C)C=C2,0.9495 ± 0.0021,0.985 ± 0.064,1.01 ± 0.035,0.969 ± 0.016,0.985 ± 0.012
CCCCOC(=O)c1ccccc1C(=O)OCCCC,0.944 ± 0.044,0.98 ± 0.013,0.96 ± 0.071,0.847 ± 0.16,0.939 ± 0.03
C[C@]12CCC(=O)C=C1C=C[C@@H]1[C@@H]2CC[C@@]2(C)[C@H]1CC[C@@]2(O)CCC(=O)O,1.02 ± 0.07,1.16 ± 0.014,1.04 ± 0.028,1.01 ± 0.05,1.06
CCCCCCCCCCCCOC(=O)[C@H]1OC(=O)[C@H](O)[C@H]1C(=O)OO [Cinatrin C1],1.03 ± 0.11,1.02 ± 0.033,0.995 ± 0.035,0.905 ± 0.054,0.977 ± 0.033
COc1ccc(/C=C/c2cc(O)cc(O)c2)cc1,1.05 ± 0.057,1.01 ± 0.021,0.982 ± 0.018,1.25 ± 0.33,1.21 ± 0.099
O=c1cccc2n1C[C@@H]1CNC[C@H]2C1,0.978 ± 0.045,0.981 ± 0.015,1.005 ± 0.0071,0.84 ± 0.15,0.907 ± 0.044
COc1ccc2c3c([nH]c2c1)C(C)=NCC3,1.03 ± 0.059,0.971 ± 0.069,0.999 ± 0.03,1.25 ± 0.021,1.15 ± 0.071
O=C1C=CC(=O)c2c(O)cccc21,0.921 ± 0.035,0.972 ± 0.033,0.961 ± 0.016,1.03,1.08 ± 0.064
C=C1[C@@H]2CCC3[C@@](CC[C@@H]4[C@H](C(=O)O)C[C@@H](O[C@@H]5O[C@H](CO)[C@@H](OS(=O)(=O)O)[C@H](OS(=O)(=O)O)[C@H]5OC(=O)CC(C)C)C[C@@]34C)(C2)[C@@H]1O (stereo not given in full),1 ± 0.093,1.04 ± 0.061,1.01 ± 0.054,1.03 ± 0.072,0.9585 ± 0.0064
CCC(C)C(=O)c1c(O)c(C)c2oc3c(C)c(O)c(C(=O)C(C)CC)c(O)c3c2c1O (stereo not given),0.997 ± 0.033,0.95 ± 0.11,0.998 ± 0.045,0.9565 ± 0.0035,0.9575 ± 0.0092
C/C=C/[C@H]1O[C@@](O)([C@@H](C)[C@H](O)[C@H](C)[C@H]2OC(=O)/C(OC)=C/C(C)=C/[C@@H](C)[C@@H](O)[C@@H](CC)[C@@H](O)[C@H](C)C/C(C)=C/C=C/[C@@H]2OC)C[C@@H](O[C@H]2C[C@@H](O)[C@H](OC(N)=O)[C@@H](C)O2)[C@@H]1C [Concanamycin A],0.886 ± 0.095,0.998 ± 0.059,1.04 ± 0.035,0.806 ± 0.2,0.9 ± 0.12
CC(=O)NC1CCSC1=O (stereo not given),1.03 ± 0.055,1.01 ± 0.019,1.03 ± 0.028,1.02 ± 0.12,0.902 ± 0.12
CNC(=O)ON=C(C)SC,1.01 ± 0.021,0.928 ± 0.1,0.985 ± 0.035,0.98 ± 0.029,0.933 ± 0.058

# From the supplement of paper PMC6522484
